LASV entry inh = Lassa virus entry inhibition; Lassa virus pseudotype entry inhibition, cell reporter; Potency, µM (series often up to 37.9 µM), hits mostly inhibitors; actives 1.2% (n = 300,000); AID 540256; calls by dose curve; tested in HEK293 cells; further: nearly all actives have a fitted effect of over 50% in size
HCV inh = HCV inhibition; Huh7.5.1 HCVcc-Cre infection, luciferase reporter, 44 h; Potency, µM (titrated, usually from 41.8 µM), most hits filed as inhibitors; actives 3.4% (n = 340,000)
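Cells seeded at 1,000/well and cultured 4 h, then compounds added followed by HCVcc-Cre virus (~0.5 moi). After 44 h further culture, luciferase substrate was added, plates held 15 min at room temperature, and luminescence read for 15 sec.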
Pf growth 48h = inhibits P. falciparum growth in the first generation, 48 h; P. falciparum luciferase growth in erythrocytes, 48 h; Potency, µM (doses to about 28.7 µM), actives largely listed as inhibitors; actives 5.9% (n = 310,000)
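Read-out is firefly luciferase luminescence from an integrated reporter in P. falciparum, so falling signal marks reduced parasite growth. Infected erythrocytes were at 2% hematocrit and 0.1% parasitemia (final) in Albumax-supplemented RPMI 1640.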
HCMV inh = human cytomegalovirus inhibition | actives 4.5% (n = 410,000) | HFF cells, HCMV-luciferase reporter, 72 h; hits give low values | activity change, negative = inhibition, % at 57.5 µM | AID 1259415; in the data active means activity change below about -60%; inconclusive means no clear call, values can overlap the other calls; inactive means above about -39%
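Human foreskin fibroblasts infected with luciferase-reporter HCMV at MOI 1 PFU/cell, compounds at two doses. Luciferase measured 72 h post infection; normalized to buffer-only basal and Salinomycin (10uM) controls.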
MARV entry inh = Marburg virus entry inhibition; Marburg virus pseudotyped entry inhibition, cell reporter; actives 1.8% (n = 300,000); Potency, µM (top dose mostly 37.8 µM), actives largely listed as inhibitors; calls by dose curve; tested in HEK293 cells
Pf growth 96h = inhibits malaria parasite growth, 96 h; P. falciparum luciferase reporter growth, 96 h; Potency, µM (highest dose often 28.7 µM), most hits filed as inhibitors; actives 6.9% (n = 320,000)
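Two parasite generations (96 h, 37 C, 5% CO2) of compound exposure in infected erythrocytes (0.05% parasitemia, 2% hematocrit). Luciferase-reporter P. falciparum; decreased luminescence indicates inhibited growth, aimed at apicoplast-acting delayed death.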
Numbers stand for hits; n = inactive; u = inconclusive; x = no result given; [ ] = another dose, or the depositor's remark. Only some compounds are listed: those with a hit (about 14% of all), similar ones and a draw of the others. Unless noted, the call rests on the fitted dose curve; in most records, active means well fitted inhibition curve with a large enough effect; inconclusive means small, poorly fitted or top-dose-only effect, or another doubt; inactive means no such curve, though single readings can be large or run the other way.

SMILES | LASV entry inh | HCV inh | Pf growth 48h | HCMV inh | MARV entry inh | Pf growth 96h
COc1ccc2c(c1)c1c(c(=O)n(-c3ccc(C)cc3)c(=O)n1CC(=O)c1ccc(Cl)cc1)n2C | n | x | x | n | x | x
S=C(Nc1ccccc1)Nc1nc2ccccc2n1CCOc1ccccc1 | n | 6.31µM | u | n | u | n
COc1cc2c(Nc3ccc(Br)cc3F)ncnc2cc1OCC1CCN(C)CC1 | x | x | 0.67µM | x | x | 1.5µM
O=C(C[C@@H]1CC[C@@H](NC(=O)Nc2cccc(F)c2)[C@@H](CO)O1)NCC1CCCCC1 | x | x | x | n | x | x
CC(C)(C)S(=O)N1C[C@H]2CC(=O)C(CCO)=C2[C@@H]1CCO (some centres not stated) | x | x | x | n | x | x
Fc1ccc(Nc2nc(-c3cccc(Cl)c3)c3c(n2)-c2ccccc2OC3)cc1 | n | x | x | n | n | x
Cc1ccc(S(=O)(=O)N2[C@@H](c3ccccc3F)C(C(=O)O)=CC[C@H]2c2ccc3c(c2)OCO3)cc1 | x | n[8.37 µM] | u | n | x | 12µM
CCSc1nc2sc3c(c2c(=O)n1C1CCCCC1)CCN(C)C3 | n | n | 1.31µM | n | n | n[5.75 µM]
CCCCNC(=O)N1CCN(c2ccnc3cc(Cl)ccc23)CC1 | n | n | 4.7µM | x | u | 3.7µM
Cc1ccc(CNC(=O)c2cn(C3CCCCC3)c(=O)c3c2c2ccccc2n3C)o1 | n | n | x | n | u | n
O=C(NCc1ccccc1)C(c1ccccc1)N(Cc1cccs1)C(=O)c1cnccn1 (configuration not stated) | n | n | n | n | 20.6µM | 0.262µM
CCOC(=O)c1cc(C(C)=O)c(=O)[nH]c1C | x | n | n | n | x | n
CC(C)CCN(C(=O)C1=COCCO1)c1c(N)n(Cc2ccccc2)c(=O)[nH]c1=O | n | n | n | n | u | n
C=C(C)CSc1nc2sc3c(c2c(=O)n1C1CCCCC1)CCN(C)C3 | n | u | 1.47µM | n | u | 1.04µM
Cc1ccccc1CNCCCSc1nnnn1C | n | x | x | n | n | x
Cc1ccc(S(=O)(=O)c2c(N)n(/N=C/c3ccco3)c3nc4ccccc4nc23)cc1C | n | u | 2.1µM | u | 7.1µM | 3.3µM
COC(=O)c1cc(Cc2ccc(N)c(C(=O)OC)c2)ccc1N | u | n | x | n | u | n
O=C(NNC(=O)c1cccnc1SCc1cccc([N+](=O)[O-])c1)c1ccc(F)cc1 | u | u | n | -92 | u | n
O=[N+]([O-])c1ccc(-c2nc(Nc3ccc(O)cc3)c3ccccc3n2)cc1 | x | u | u | n | x | u
C=CCN1C(c2ccc(Br)cc2)=CS/C1=C(\C#N)c1nnc(N2CCOCC2)n1-c1ccccc1 | u | n | x | n | u | x
CCCCCc1ccc(-c2cn(CC3CCCCC3)nn2)cc1 | x | n | n | u | x | 12µM
Cc1nn(C)c(C)c1NC(=O)CCCSc1nc(-c2ccco2)cc(C(F)(F)F)n1 | n | 2.24µM | u | u | u | u
c1ccc(-c2nnc(-c3ccccc3)nn2)cc1 | u | n | u | n | u | u
CCOc1ccc(CNC(=O)c2cnc3sc(N4CCOCC4)nn3c2=O)cc1OC | n | x | x | n | x | x
C[C@H](CO)N1C[C@H](C)[C@@H](CN(C)Cc2ccncc2)Oc2c(NS(=O)(=O)c3cccs3)cccc2C1=O | x | n | x | n | x | x
SMILES | LASV entry inh | HCV inh | Pf growth 48h | HCMV inh | MARV entry inh | Pf growth 96h
O=[N+]([O-])c1ccccc1Nc1c2ccccc2nc2ccccc12 | u | u | u | -61.8 | u | u
CN(C(=O)CSc1nnc(CN2CCCC2)n1Cc1ccccc1)c1ccccc1 | n | n | 11.7µM | n | u | u
O=C(NNC(=S)Nc1cccc(C(F)(F)F)c1)c1ccc(Cl)cc1Cl | n | u | n | -66.5 | u | n
COc1ccc(/C=C/C(=O)Nc2ccc(-n3nncc3-c3ccccc3)cc2)cc1OC | u | 13µM | u | u | u | n
Cc1ccc(NC(=S)N2CCN(c3ccccn3)CC2)c(C)c1 | x | n | n | n | x | u
Cc1ccc(C2CC(c3cccs3)=NN2C(=O)CSC2=NCCS2)cc1 (configuration not stated) | x | u | 10µM | n | x | 12µM
CCN(Cc1ccc(OC)cc1)c1ccc(-c2nc(-c3ccncc3)no2)cc1[N+](=O)[O-] | n | x | x | n | n | x
COc1ccc(CCNC(=O)Nc2nc(C(N)C3CCCCC3)cs2)cc1OC (configuration not stated) | x | x | x | n | x | x
CCOP(=O)(OCC)c1nc(-c2ccc(C)cc2)oc1NCc1ccccc1 | n | n | u | -60.6 | u | n
CCN(CC)CCCNC(=O)CNC(=O)c1nn(-c2ccc(OC)cc2)c(=O)c2ccccc12 | u | n | n | n | n | 9.28µM
CCCCCOC(=O)[C@H](C)c1c(C)[nH]c(=S)[nH]c1=O | x | x | x | x | n | x
CCC(O)(C(=O)Nc1ccccc1C(F)(F)F)c1ccccc1OC (configuration not stated) | x | n | u | n | x | n
CC(C)N(Cc1nccn1C)C(=O)CC1C(=O)NCCN1Cc1ccc(F)cc1 (configuration not stated) | x | n | n | n | x | 13µM
Cc1sc(NC(=O)c2cccs2)nc1-c1ccccc1 | n | u | n | n | u | n
CC(=O)OC(C(=O)NC1CCCCC1)c1ccccc1F (configuration not stated) | n | n | n | n | u | 9.3µM
COc1ccc(C2=C(C)C(=O)N(Cc3ccc(C(=O)NC(C)c4ccccc4)cc3)S2(=O)=O)cc1 (configuration not stated) | n | x | x | n | x | x
Cc1cccc(/C=C/c2onc(C)c2[N+](=O)[O-])n1 | n | u | x | -109 | n | x
Brc1ccccc1OCCOc1cccc2cccnc12 | n | n | n | n | u | n
CCCNC(=O)C1(C)CCCN(C(=O)C2(c3ccc(Cl)cc3)CCCC2)C1 (configuration not stated) | x | x | x | n | x | x
C=CCOC(=O)N[C@H](c1cccc(OC)c1)[C@H](C)C=CCC(=O)OC | u | x | x | x | n | x

Screens as filed in PubChem BioAssay.
